This passage reports binding signal results from paper PMC12820563, “FoxP3 forms a head-to-head dimer in vivo and stabilizes its multimerization on adjacent microsatellites”.

Over roughly 16,000 sequences, “rpm ratio (pull-down/input)” has its median near 0.5; the highest 2% begin near 5.5. What follows is part of a selection rich in the highest values, with near analogues and random picks from the rest.

For the assay, the target named is T1, MBP-FoxP3dN (Mus musculus, UniProt Q99JB6 188-423).
T1 sequence: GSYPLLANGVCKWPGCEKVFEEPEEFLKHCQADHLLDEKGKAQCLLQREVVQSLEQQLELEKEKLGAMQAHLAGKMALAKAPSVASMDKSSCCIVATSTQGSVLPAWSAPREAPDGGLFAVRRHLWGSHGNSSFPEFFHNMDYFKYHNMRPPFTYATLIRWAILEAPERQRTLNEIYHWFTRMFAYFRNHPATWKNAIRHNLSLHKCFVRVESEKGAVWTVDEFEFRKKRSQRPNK
In words: PD-seq (MBP pull-down with sequencing); 20 mM Tris-HCl pH 7.5, 100 mM NaCl, 1.5 mM MgCl2, 0.4 uM protein, 0.1 uM dsDNA library, 30 min, room temperature, amylose pull-down; high values mean tight binding. The conditions noted are these: protein: recombinant; tags: His6-MBP; chain copies: 2; dsDNA, one strand shown. In short, it runs like this:
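Mouse FoxP3 or FoxP1 fragment lacking the N-terminus, His6-MBP-tagged and expressed in E. coli, was incubated at 0.4 µM with 0.1 µM Klenow-filled degenerate double-stranded DNA library for 30 min at room temperature in Tris pH 7.5 buffer with NaCl and MgCl2. Complexes captured on amylose resin were washed three times and their DNA sequenced on Illumina. Binding is reads-per-million enrichment of pull-down over input, replicates pooled.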
Take “GATGATTGTTCTCCCAGCTGATGAATTTCAACTGTCGAGTAAACAAATTTTCCTAATCTTTCTGTTCAAGCGCCATCTAC”: the binding signal is 0.377 RPM ratio (pull-down/input). Take “GATGATTGTTCTCCCAGCTGATGAATTGTTGTGATCGAGTAAACAAATTTTCCTAATCTTTCTGTTCAAGCGCCATCTAC”: the binding signal is 6.31 RPM ratio (pull-down/input). For the sequence “GATGATTGTTCTCCCAGCTGATGAATTCTAAACTTCGAGTAAACAAATTTTCCTAATCTTTCTGTTCAAGCGCCATCTAC”, the binding signal was 0.381 RPM ratio (pull-down/input). Then “GATGATTGTTCTCCCAGCTGATGAATTGATAGATTCGAGTAAACAAATTTTCCTAATCTTTCTGTTCAAGCGCCATCTAC”, with 0.495 RPM ratio (pull-down/input). Then “GATGATTGTTCTCCCAGCTGATGAATTGTTTTTATCGAGTAAACAAATTTTCCTAATCTTTCTGTTCAAGCGCCATCTAC”, with 3.74 RPM ratio (pull-down/input); and “GATGATTGTTCTCCCAGCTGATGAATTTATCGAATCGAGTAAACAAATTTTCCTAATCTTTCTGTTCAAGCGCCATCTAC”, with 0.374 RPM ratio (pull-down/input); and “GATGATTGTTCTCCCAGCTGATGAATTGAGCCCCTCGAGTAAACAAATTTTCCTAATCTTTCTGTTCAAGCGCCATCTAC”, with 0.983 RPM ratio (pull-down/input).

As to “GATGATTGTTCTCCCAGCTGATGAATTATCCCGGTCGAGTAAACAAATTTTCCTAATCTTTCTGTTCAAGCGCCATCTAC”, the binding signal was 0.208 RPM ratio (pull-down/input).

As to “GATGATTGTTCTCCCAGCTGATGAATTGTATTCCTCGAGTAAACAAATTTTCCTAATCTTTCTGTTCAAGCGCCATCTAC”, the binding signal was 1.97 RPM ratio (pull-down/input).

For the sequence “GATGATTGTTCTCCCAGCTGATGAATTGTGCCGATCGAGTAAACAAATTTTCCTAATCTTTCTGTTCAAGCGCCATCTAC”, the binding signal was 1.02 RPM ratio (pull-down/input).

On to “GATGATTGTTCTCCCAGCTGATGAATTCATACTATCGAGTAAACAAATTTTCCTAATCTTTCTGTTCAAGCGCCATCTAC”, for which the binding signal was 0.534 RPM ratio (pull-down/input). Then “GATGATTGTTCTCCCAGCTGATGAATTCACGCTTTCGAGTAAACAAATTTTCCTAATCTTTCTGTTCAAGCGCCATCTAC”, with 1.11 RPM ratio (pull-down/input); and “GATGATTGTTCTCCCAGCTGATGAATTCGACAGGTCGAGTAAACAAATTTTCCTAATCTTTCTGTTCAAGCGCCATCTAC”, with 0.284 RPM ratio (pull-down/input); and “GATGATTGTTCTCCCAGCTGATGAATTGTATGATTCGAGTAAACAAATTTTCCTAATCTTTCTGTTCAAGCGCCATCTAC”, with 2.94 RPM ratio (pull-down/input).

“GATGATTGTTCTCCCAGCTGATGAATTTTGCGCGTCGAGTAAACAAATTTTCCTAATCTTTCTGTTCAAGCGCCATCTAC”: the binding signal was 3.39 RPM ratio (pull-down/input). For the sequence “GATGATTGTTCTCCCAGCTGATGAATTGAATATGTCGAGTAAACAAATTTTCCTAATCTTTCTGTTCAAGCGCCATCTAC”, the binding signal is 0.689 RPM ratio (pull-down/input). Then “GATGATTGTTCTCCCAGCTGATGAATTATTCCCATCGAGTAAACAAATTTTCCTAATCTTTCTGTTCAAGCGCCATCTAC”, with 0.334 RPM ratio (pull-down/input); and “GATGATTGTTCTCCCAGCTGATGAATTGTGCGTGTCGAGTAAACAAATTTTCCTAATCTTTCTGTTCAAGCGCCATCTAC”, with 6.18 RPM ratio (pull-down/input); and “GATGATTGTTCTCCCAGCTGATGAATTGTGCAATTCGAGTAAACAAATTTTCCTAATCTTTCTGTTCAAGCGCCATCTAC”, with 6.39 RPM ratio (pull-down/input). For the sequence “GATGATTGTTCTCCCAGCTGATGAATTCTGTTATTCGAGTAAACAAATTTTCCTAATCTTTCTGTTCAAGCGCCATCTAC”, the binding signal was 6.72 RPM ratio (pull-down/input). Then “GATGATTGTTCTCCCAGCTGATGAATTATGTTTGTCGAGTAAACAAATTTTCCTAATCTTTCTGTTCAAGCGCCATCTAC”, with 7.57 RPM ratio (pull-down/input); and “GATGATTGTTCTCCCAGCTGATGAATTTTTGGGGTCGAGTAAACAAATTTTCCTAATCTTTCTGTTCAAGCGCCATCTAC”, with 0.233 RPM ratio (pull-down/input); and “GATGATTGTTCTCCCAGCTGATGAATTACGCTGTTCGAGTAAACAAATTTTCCTAATCTTTCTGTTCAAGCGCCATCTAC”, with 1.09 RPM ratio (pull-down/input). Then “GATGATTGTTCTCCCAGCTGATGAATTGATGCCATCGAGTAAACAAATTTTCCTAATCTTTCTGTTCAAGCGCCATCTAC”, with 3.67 RPM ratio (pull-down/input); and “GATGATTGTTCTCCCAGCTGATGAATTTAGTTACTCGAGTAAACAAATTTTCCTAATCTTTCTGTTCAAGCGCCATCTAC”, with 3.04 RPM ratio (pull-down/input); and “GATGATTGTTCTCCCAGCTGATGAATTTTGCGCCTCGAGTAAACAAATTTTCCTAATCTTTCTGTTCAAGCGCCATCTAC”, with 2.67 RPM ratio (pull-down/input).

On to “GATGATTGTTCTCCCAGCTGATGAATTCACTGCTTCGAGTAAACAAATTTTCCTAATCTTTCTGTTCAAGCGCCATCTAC”, for which the binding signal is 0.345 RPM ratio (pull-down/input). Then “GATGATTGTTCTCCCAGCTGATGAATTAAGCATTTCGAGTAAACAAATTTTCCTAATCTTTCTGTTCAAGCGCCATCTAC”, with 6.1 RPM ratio (pull-down/input); and “GATGATTGTTCTCCCAGCTGATGAATTTTGCTTATCGAGTAAACAAATTTTCCTAATCTTTCTGTTCAAGCGCCATCTAC”, with 6.46 RPM ratio (pull-down/input). Turning to “GATGATTGTTCTCCCAGCTGATGAATTTGGGTGTTCGAGTAAACAAATTTTCCTAATCTTTCTGTTCAAGCGCCATCTAC”, the binding signal is 1.11 RPM ratio (pull-down/input). Then “GATGATTGTTCTCCCAGCTGATGAATTCGGCAGCTCGAGTAAACAAATTTTCCTAATCTTTCTGTTCAAGCGCCATCTAC”, with 1.36 RPM ratio (pull-down/input). As to “GATGATTGTTCTCCCAGCTGATGAATTATATGCCTCGAGTAAACAAATTTTCCTAATCTTTCTGTTCAAGCGCCATCTAC”, the binding signal was 0.913 RPM ratio (pull-down/input). Take “GATGATTGTTCTCCCAGCTGATGAATTGTGTTGATCGAGTAAACAAATTTTCCTAATCTTTCTGTTCAAGCGCCATCTAC”: the binding signal was 7.06 RPM ratio (pull-down/input). With “GATGATTGTTCTCCCAGCTGATGAATTGCAGACCTCGAGTAAACAAATTTTCCTAATCTTTCTGTTCAAGCGCCATCTAC” the figure was 0.496 RPM ratio (pull-down/input). On to “GATGATTGTTCTCCCAGCTGATGAATTTCTTGCGTCGAGTAAACAAATTTTCCTAATCTTTCTGTTCAAGCGCCATCTAC”, for which the binding signal was 0.535 RPM ratio (pull-down/input). On to “GATGATTGTTCTCCCAGCTGATGAATTTCACGGCTCGAGTAAACAAATTTTCCTAATCTTTCTGTTCAAGCGCCATCTAC”, for which the binding signal is 0.24 RPM ratio (pull-down/input).

In the case of “GATGATTGTTCTCCCAGCTGATGAATTCAACAACTCGAGTAAACAAATTTTCCTAATCTTTCTGTTCAAGCGCCATCTAC”, the binding signal is 0.576 RPM ratio (pull-down/input).

Regarding “GATGATTGTTCTCCCAGCTGATGAATTTCGTTATTCGAGTAAACAAATTTTCCTAATCTTTCTGTTCAAGCGCCATCTAC”, the binding signal was 2.7 RPM ratio (pull-down/input).

“GATGATTGTTCTCCCAGCTGATGAATTGTTTTGGTCGAGTAAACAAATTTTCCTAATCTTTCTGTTCAAGCGCCATCTAC”: the binding signal is 3.65 RPM ratio (pull-down/input). With “GATGATTGTTCTCCCAGCTGATGAATTTTCCCATTCGAGTAAACAAATTTTCCTAATCTTTCTGTTCAAGCGCCATCTAC”, the binding signal was 0.252 RPM ratio (pull-down/input).
